Results filed as inconclusive are left out. The source made the active and inactive calls. Calls come from the whole dose curve; as a rule, active = well fitted inhibition curve with a large enough effect; inconclusive = small, poorly fitted or top-dose-only effect; inactive = flat fitted curve, though single readings scatter.

The target in this assay is Glutathione peroxidase 1 (Homo sapiens) (UniProt P07203). Put plainly: Primary qHTS Assay for Inhibitors of Recombinant Selenoprotein Glutathione Peroxidase 1 (GPX1) (AID 1845191). Note: nearly all actives have a fitted effect of over 65% in size. The conditions noted are these: recombinant GPX1, GR-coupled NADPH fluorescence, 15 min; series mostly up to 48.8 µM. The source says: Assay Provider: Elias S.J. Arner MD PhD.
Chain of Glutathione peroxidase 1 (Homo sapiens) (P07203 whole entry, looked up): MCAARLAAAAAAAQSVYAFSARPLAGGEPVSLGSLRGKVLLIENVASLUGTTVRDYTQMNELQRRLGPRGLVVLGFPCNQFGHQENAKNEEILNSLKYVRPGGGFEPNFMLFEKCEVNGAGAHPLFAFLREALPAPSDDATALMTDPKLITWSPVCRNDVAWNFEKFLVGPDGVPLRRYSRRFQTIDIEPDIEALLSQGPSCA
Department of Medical Biochemistry and Biophysics
Karolinska Institutet, Solna, Stockholm, Sweden
Selenoprotein glutathione peroxidases (GPX), like the ubiquitously expressed GPX1 and the ferroptosis modulator GPX4, enact their antioxidant activities by reducing hydroperoxides using glutathione. […] GPX1 and GPX4 inhibitors have thus shown promise as anti-cancer agents. Existing inhibitors are often promiscuous, or modulate GPX activity only indirectly, so novel direct inhibitors identified through screening against GPX1 and GPX4 could be valuable. Here, we developed optimized glutathione reductase (GR)-coupled GPX assays for the biochemical high-throughput screen (HTS) of almost 12,000 compounds with known mechanisms of action. Initial hits were triaged using a GR counter-screen, assessed for isoform specificity using a separate GPX2 assay, and were assessed for general selenocysteine-targeting activity using a thioredoxin reductase (TXNRD1) assay. With this suite of assays, we identified novel GPX1/GPX2- and GPX4-specific inhibitors and can here present a validated pipeline for future discovery research for selenoprotein-targeting agents.
SEQUENCE No. (e.g., 1, 2, 3, etc.); […] (e.g., Cells, Incubation, Reagent, etc.); VALUE; DESCRIPTION.
1; Reagent 1; 3 uL; GPx1 enzyme or no enzyme control in 1536-well, black, solid Greiner assay plate.
2; Compound; 25 nL; Kalypsis pin tool (Wako USA) equipped with a 1536-well pin head.
3; Incubation; 30 min; room temperature.
4; Reagent 2; 1 uL; 10 nM GPX1, 1 mM GSH, 0.5 mM CHP, 0.5 mM NADPH, 100 nM GR, 0.01% BSA substrate
5; Detection; Fluorescence; ViewLux microplate reader, excitation 340 nm and emission 450 nm.
6; Incubation; 15 min; room temperature.
7; Detection; Fluorescence; ViewLux microplate reader, excitation 340 nm and emission 450 nm.
NOTES (numbers refer to Sequence numbers above)
1. 3 uL of 16.66 nM GPX1 and 0.016% BSA in assay buffer (50 mM Tris-HCl, 2 mM EDTA (pH 7.5), 150 mM NaCl) was added to columns 3-48 of 1536-well assay plates using a BioRAPTR Flying Reagent Dispenser (Let's Go Robotics (LGR), Carlsbad, CA). A no-enzyme control (0.01% BSA in TES assay buffer) was added to columns 1-2.
2. 25 nL of test compounds and DMSO controls were added to each well with a pin tool (Kalypsys).
3. The assay plates were incubated for 30 minutes at room temperature.
4. 1 uL of master mix (500 nM glutathione reductase (GR), 5 mM reduced glutathione (GSH), 2.5 mM NADPH in assay buffer) was added. 1 uL of cumene hydroperoxide (CHP) ([2.5 mM] in 50% EtOH) was then added within 5 minutes to initiate the reaction. Final concentrations were: 10 nM GPX1, 1 mM GSH, 0.5 mM CHP, 0.5 mM NADPH, 100 nM GR, 0.01% BSA.
5. Initial fluorescence readout (t=0) at 340/450 nm was measured using a ViewLux multimodal detector (PerkinElmer, Waltham, MA).
7. Endpoint fluorescence readout (t=15) at 340/450 nm was measured 15 min after room temperature incubation.
Regarding `Cc1ccc(N=CN(C)C=Nc2ccc(C)cc2C)c(C)c1`, the result was inactive. In the case of `CC(C(O)c1ccccc1)N(C)C/C=C/c1ccccc1` (stereo not given) it was “inactive”; in that of `C=CCOC(Cn1ccnc1)c1ccc(Cl)cc1Cl` (stereo not given), “inactive”. With `CC[C@H]1C[C@H]2[C@@H]3CCC4=CC(=O)CC[C@@H]4[C@H]3CC[C@]2(C)[C@H]1O`, the result was inactive. For `COP(=S)(OC)Oc1ccc(S(N)(=O)=O)cc1`, the outcome was inactive. In the case of `O=C(CCCN1CCC(n2c(=O)[nH]c3ccccc32)CC1)c1ccc(F)cc1` it was “inactive”; in that of `N#Cc1nn(-c2c(Cl)cc(C(F)(F)F)cc2Cl)c(N)c1S(=O)C(F)(F)F` (stereo not given), “inactive”; in that of `NC(=O)CN1CCCC1=O`, “inactive”.

On to `CNC(C)Cc1ccccc1OC` (stereo not given), for which the outcome was inactive.

Turning to `CCCOC(=O)Cc1ccc(OCC(=O)N(CC)CC)c(OC)c1`, the result was inactive. In the case of `c1ccc2c(c1)Sc1ccccc1N2CC1CN2CCC1CC2` (stereo not given) it was “inactive”.

On to `C[C@H](N)[C@H](O)c1ccc(O)c(O)c1`, for which the outcome was inactive.

Consider `CC1=C2[C@H]3OC(=O)[C@@H](C)[C@@H]3CC[C@@]2(C)C=CC1=O`, for which the outcome was inactive. As to `COc1ccc(C(=O)N2CCCC2=O)cc1`, the result was inactive. In the case of `COc1ccc(CN2CCNCC2)c(OC)c1OC` it was “inactive”; in that of `CC(Cc1ccccc1)NCCCCl` (stereo not given), “inactive”. In the case of `Oc1ccc([C@H]2CNCc3c2ccc(O)c3O)cc1O` it was “inactive”; in that of `C[C@@H]1CN(C2CCC(C#N)(c3ccc(F)cc3)CC2)CC[C@]1(C(=O)O)c1ccccc1` (stereo not given in full), “inactive”. In the case of `CCC(=O)C(CCN(C)C)(c1ccccc1)c1ccccc1` it was “inactive”; in that of `Cc1cccc(Cc2cnc[nH]2)c1C`, “inactive”. As to `CNC(=O)Oc1cccc2ccccc12`, the result was inactive. Turning to `Clc1ccc(CSC(Cn2ccnc2)c2ccc(Cl)cc2Cl)cc1` (stereo not given), the result was inactive. In the case of `Clc1ccc(C(OCCN2CCCCC2)c2ccccc2)cc1` (stereo not given) it was “inactive”; in that of `C=CCN1CC[C@]23CCCC[C@H]2[C@H]1Cc1ccc(O)cc13`, “inactive”. In the case of `COC(=O)C1=CCCN(C)C1` it was “inactive”; in that of `CCOC(=O)c1ncn2c1CN(C)C(=O)c1c(I)cccc1-2`, “inactive”. In the case of `CC(C)[N+](C)(CCC(C(N)=O)(c1ccccc1)c1ccccc1)C(C)C` it was “inactive”; in that of `CN1C2CCC(C)(C)C1CC(OC(=O)C(O)(c1cccs1)c1cccs1)C2` (stereo not given), “inactive”; in that of `CCOC(=O)C1(c2ccccc2)CCN(CCc2ccc(N)cc2)CC1`, “inactive”. As for `NC(=O)OCCCc1ccccc1`, the outcome was inactive.

With `CCC(=O)O[C@H]1CC[C@H]2[C@@H]3CCC4=CC(=O)CC[C@]4(C)[C@H]3CC[C@]12C`, the outcome was inactive. With `CN(C)C(=O)Oc1cc(OC(=O)N(C)C)cc(C(O)CNC(C)(C)C)c1` (stereo not given), the result was inactive.

Take `O=C(O)c1nn(Cc2ccc(Cl)cc2Cl)c2ccccc12`: the outcome was inactive. For `C[C@@H]1CC[C@H]2[C@@H](C)C(=O)O[C@@H]3O[C@@]4(C)CC[C@@H]1[C@]32OO4`, the outcome was inactive. In the case of `O=C(N[C@H]1N=C(c2ccccc2F)c2cccc3c2N(CC3)C1=O)c1cc2ccccc2[nH]1` it was “inactive”. With `COP(=O)(OC)C(O)C(Cl)(Cl)Cl` (stereo not given), the outcome was inactive. In the case of `CCN(CC)Cc1nccn1-c1ccc([N+](=O)[O-])cc1C(=O)c1ccccc1Cl` it was “inactive”. In the case of `O=C(O)Cc1ccccc1` it was “inactive”; in that of `CCCCCCCCCCCC[N+](C)(C)CCOc1ccccc1`, “inactive”; in that of `Clc1ccc(CO/N=C(\Cn2ccnc2)c2ccc(Cl)cc2Cl)c(Cl)c1`, “inactive”.

The values above are taken from PubChem BioAssay (NCATS).
